In PubChem BioAssay (Tox21) one finds max response and Potency data, which are given here for 38 compounds.

Molecules are shown by their SMILES. Values joined by “and” are separate entries in the source; they are usually repeats but may differ in a detail not shown here. Equal entries are not always repeated. Records with an inconclusive call do not appear. Some compounds were tested as several samples or in several runs, with calls that do not always agree. A number with no mark means an inactive call. Active and inactive are the calls of the source. The call rests on the fitted dose curve; in most records, active means well fitted cell-killing curve with a large enough effect in the repeat runs; inconclusive means weak or mixed curves, or effect the other way; inactive means flat fitted curve, though single readings scatter.
On the % scale 0 is the no-effect control and ±100 the full control effect; potency means the concentration at half of the fitted maximal effect.

The nature of the test: qHTS RealTime-Glo MT Cell Viability Assay in HEK293 cells - 40 hour (AID 1224874). Further: nearly all actives have a fitted effect of over 50% in size. The following applies: RealTime-Glo luminescence; max response: hits give low values. The source says:
U.S. Tox21 Program National Center for Advancing Translational Sciences [NCATS] NIH Chemical Genomics Center [NCGC] U.S. Environmental Protection Agency [EPA] National Institutes of Environmental Health Sciences [NIEHS] National Toxicology Program [NTP] U.S. Food and Drug Administration [FDA] Tox21 Assay Overview: Measure of cell viability is critical in the cell-base assay. Analysis of cell viability is necessary for the characterization of cell responses to cytotoxic drugs and environmental stress. A RealTime-Glo MT Cell Viability Assay to monitor cell viability in real time of continues cell culture during 40 hours of compound treatment was used to screen Tox21 10K library compounds in Hek293 cells. The RealTime-Glo MT Cell Viability Assay is a nonlytic, homogeneous, bioluminescent method to measure cell viability in real time using a simple, plate-based method. The assay involves adding NanoLuc luciferase and a cell-permeant prosubstrate to cells in culture. Viable cells reduce the proprietary prosubstrate to generate a substrate for NanoLuc luciferase. This substrate diffuses from cells into the surrounding culture medium, where it is rapidly used by the NanoLuc Enzyme to produce a luminescent signal. The signal correlates with the number of viable cells, making the assay well suited for cytotoxicity studies.
Tox21 Assay Protocol Summary: The mixture of Hek293 cell suspension and reagents were dispensed at 600cells/6 ul/well in 1536-well tissue culture treated black solid bottom plates using a Multidrop dispenser. After the assay plates were incubated at a 37 C/5% CO2 incubator for 5 hours, 23 nL of compounds dissolved in DMSO, positive and negative controls was transferred to the assay plate by a pintool work station. The plates were incubated at 37 C for 40 hours. The luminescence intensity were measured at 0h, 8h, 16h, 24h, 32h and 40h time points using ViewLux plate reader during compound treatment.
With `CCN(N=O)C(N)=O`, the max response was 4.37% and -1.44%.
As to `CCCCOCCOP(=O)(OCCOCCCC)OCCOCCCC`, the max response was -16.9%.
`CC(C)(c1cc(Cl)c(O)c(Cl)c1)c1cc(Cl)c(O)c(Cl)c1`: the max response is -12.2% and -31.9%.
Consider `CC(C)(OOC(C)(C)c1ccccc1)c1ccccc1`, for which the max response was -13.8% and -15.4%.
Still for that read-out and setting: under `NNC(N)=S` stands 1.23% and 8.52%; under `CN(C)C(=O)Nc1ccc(Cl)cc1`, -3.64% and -10.5%.
On to `Oc1cc(Cl)ccc1Cl`, for which the max response was -8.7% and -0.256%.
For the compound `CCOc1cc(Oc2ccc(C(F)(F)F)cc2Cl)ccc1[N+](=O)[O-]`, the max response is -24.7%.
The same measure, in the same setting: then `CNC(=O)Oc1cccc2c1OC(C)(C)O2`, with -0.755% and 5.29%.
Consider `O=C(CCl)c1ccccc1`, for which the Potency was 43.6 µM (active) and the max response is -7.31%.
On to `Clc1nc(Cl)nc(Cl)n1`, for which the max response was 10.8% and -11.8%.
As to `CC(C)c1ccc(CO)cc1`, the max response is 0.21% and 0.88%.
Consider `Nc1ccc(Cl)c(Cl)c1`, for which the max response was 0.648%.
Take `C=C(C)[C@H]1Cc2c(ccc3c2O[C@@H]2COc4cc(OC)c(OC)cc4[C@@H]2C3=O)O1`: the Potency is 55.7 nM (active) and 11 nM (active) and 47.7 nM (active).
In the case of `C#C[C@]1(O)CC[C@H]2[C@@H]3CCC4=CC(=O)CC[C@]4(C)[C@H]3CC[C@@]21C`, the max response is -4.36% and -16.3%.
For the compound `CCCCNC(=O)n1c(NC(=O)OC)nc2ccccc21`, the Potency is 6.88 µM (active).
Take `C=CC(=O)OCCO`: the max response was 4.73% and 14.7%.
`CCOC(=O)C(C)OC(=O)c1cc(Oc2ccc(C(F)(F)F)cc2Cl)ccc1[N+](=O)[O-]` (stereo not given): the max response was -24.2%.
For `Cc1ccc2c(c1N)C(=O)c1ccccc1C2=O`, the Potency is 9.67 µM (active) and 6.92 µM (active).
On to `O=C(O)C(F)(F)C(F)(F)C(F)(F)C(F)(F)C(F)(F)C(F)(F)C(F)(F)F`, for which the max response was -9.47% and 7.44%.
Take `COP(=O)(OC)OC`: the max response is 4.65%.
With `COP(=S)(OC)Oc1ccc([N+](=O)[O-])cc1`, the max response is -19% and -8.77%.
For the compound `c1nc[nH]n1`, the max response was -1.48% and 17.9%.
As to `c1ccc(NNc2ccccc2)cc1`, the max response was -4.96% and -2.46%.
Take `CC(C)NC(C)C`: the max response is 17.8% and 3.33%.
As for `Nc1ccc(-c2ccccc2)cc1`, the Potency is 10 µM (active) and the max response was -19.4%.
As to `Cc1ccc(OP(=O)(Oc2ccc(C)cc2)Oc2ccc(C)cc2)cc1`, the max response was -19.7%.
Take `CCC(=O)O[C@H]1CC[C@H]2[C@@H]3CCC4=CC(=O)CC[C@]4(C)[C@H]3CC[C@]12C`: the Potency is 19.5 µM (active) and 23.9 µM (active).
Regarding `CCCCC(CC)COC(=O)c1ccc(C(=O)OCC(CC)CCCC)c(C(=O)OCC(CC)CCCC)c1` (stereo not given), the max response is 0.196% and 3.66%.
In the case of `CCOC(=S)S`, the max response is 6.71% and 5.31%.
Still for that read-out and setting: then `CCC(C)c1ccc(O)cc1` (stereo not given), with -20.1% and -0.111%; and `O=C1C=CC(=O)C=C1`, with 13.4%.
`CCCCCc1cc(O)cc(O)c1`: the Potency is 24.5 µM (active).
Regarding `CCOP(=S)(OCC)O/N=C(\C#N)c1ccccc1`, the max response was 6.15% and 1.47%.
Consider `O=Cc1ccco1`, for which the max response was -0.5%.
With `CC(C)Oc1cc(-n2nc(C(C)(C)C)oc2=O)c(Cl)cc1Cl`, the Potency is 34.7 µM (active).
Regarding `CCCCCCOC(=O)c1ccccc1C(=O)OCCCCCC`, the max response is -22.3%.
Take `CCCCCCCCCCCOC(=O)c1ccccc1C(=O)OCCCCCCCCCCC`: the max response is 1.36% and 2.6%.
